Data on three sequences can be found in article PMC5700166.

The test deals with T1, GST-Nv-NF-kB (Ser allele) (Nematostella vectensis, UniProt A7UNT2 2-411).
T1 sequence: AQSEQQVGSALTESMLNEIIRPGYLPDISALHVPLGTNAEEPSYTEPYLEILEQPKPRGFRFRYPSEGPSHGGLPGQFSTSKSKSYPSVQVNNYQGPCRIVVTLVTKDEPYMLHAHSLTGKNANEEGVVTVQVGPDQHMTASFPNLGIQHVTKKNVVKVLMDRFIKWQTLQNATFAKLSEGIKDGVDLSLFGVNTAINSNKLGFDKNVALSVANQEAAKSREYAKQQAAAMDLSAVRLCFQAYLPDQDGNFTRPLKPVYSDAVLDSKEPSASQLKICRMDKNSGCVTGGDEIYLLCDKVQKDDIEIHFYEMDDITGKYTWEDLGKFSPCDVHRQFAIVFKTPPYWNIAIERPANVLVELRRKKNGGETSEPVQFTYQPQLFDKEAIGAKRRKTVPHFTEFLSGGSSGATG
Put plainly: protein-binding microarray (PBM); PBM: ~300 nM protein, 6 mM HEPES pH 7.8, 80 mM KCl, 0.5 mM EDTA, 0.5 mM EGTA, 6% glycerol, 35 ng/ul poly-dIdC, 1% milk, 1 h, room temperature; Ap Aiptasia and Nv Nematostella (sea anemones) / Co Capsaspora / Aq Amphimedon (sponge) / Dm Drosophila / Hu human; RHD is the Rel homology domain; high values mean tight binding. As to conditions: dsDNA, one strand shown.
On to “CCGATTAACATCATTTCCGGAAATGATGTTAATCGGGTCTTGATTCGCTTGACGCTGCTG”, for which the binding signal is 1.02 z-score.

In the case of “CCGATTAACATCAGGGGGGAGAATGATGTTAATCGGGTCTTGATTCGCTTGACGCTGCTG”, the binding signal was 6.04 z-score.

On to “CCGATTAACATCAGGGAGTTTACTGATGTTAATCGGGTCTTGATTCGCTTGACGCTGCTG”, for which the binding signal was 3.63 z-score.
